From PubChem BioAssay
Nox1 inh: human Nox1 inhibition; HT29 cells, luminol chemiluminescence ROS; inhibition, % at 6.7 µM; 16,000 compounds, 0.81% hits
PME-1 Maybr inh: Maybridge compound blocking human PME-1. Q9Y570. recombinant PME-1, FP-Rh probe fluorescence polarization. inhibition, % at 9 µM. 16,000 compounds, 0.5% hits. AID 2291; in the data active = inhibition above about 30%
Target sequence (Q9Y570 whole entry, looked up): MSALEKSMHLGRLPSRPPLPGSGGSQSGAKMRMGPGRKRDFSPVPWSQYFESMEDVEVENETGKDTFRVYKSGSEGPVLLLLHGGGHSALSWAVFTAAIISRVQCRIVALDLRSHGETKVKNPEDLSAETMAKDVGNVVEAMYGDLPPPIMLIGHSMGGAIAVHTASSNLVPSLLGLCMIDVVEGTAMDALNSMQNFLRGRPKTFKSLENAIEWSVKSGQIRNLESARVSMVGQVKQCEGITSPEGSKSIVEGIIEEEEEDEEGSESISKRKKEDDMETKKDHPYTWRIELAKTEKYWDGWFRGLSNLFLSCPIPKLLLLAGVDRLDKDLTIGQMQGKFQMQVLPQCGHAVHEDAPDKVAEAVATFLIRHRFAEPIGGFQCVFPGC
S1P1 agonist: activates the human S1P1 receptor. AID 1044. P21453. 16,000 compounds, 1.5% hits. activation, % at 4.5 µM. S1P1 agonist cell-based reporter assay; in the data active = activation above about 80%
Luminol counter: luminol signal inhibition, Nox1 inhibitor counter-screen; HRP/luminol/H2O2 chemiluminescence counterscreen; 16,000 compounds, 0.4% hits; inhibition, % at 6.7 µM; also: reference of the scale not given here
rat GALR2 agon: agonists of rat galanin receptor 2 (GALR2) | 16,000 compounds, 0.5% hits | activation, % at 10 µM | O08726 | cell-based GALR2 agonist screen; in the data active = activation above about 15%
NOTCH agonist: activates NOTCH signaling in reporter cells; NOTCH signaling luciferase reporter cells, luminescence; activation, % at 2.5 µM; 15,000 compounds, 0.4% hits; AID 434982; in the data active = activation above about 2.2%
Large screens that a line does not name were inactive. Shown are actives, neighbours in structure and some others; about 4% of the full set was active somewhere. Rule as the data show it, unless noted: active = inhibition above about 75%; inactive = the rest.

CCC(=O)Nc1cnc(OC)c(C(F)(F)F)c1	none
CCOC(=O)c1cnn(-c2nc(-c3ccccc3)cs2)c1C(F)(F)F	S1P1 agonist 82.3
NC(N)=NC(N)=Nc1cc(C(F)(F)F)ccc1Cl	none
O=[N+]([O-])c1ccc(-c2ccc(-c3ccc([N+](=O)[O-])cc3)o2)cc1	none
Cn1ncc(C(=O)N=S(C)(=O)c2ccc(Cl)cc2)c1[N+](=O)[O-] (configuration not stated)	none
FC(F)(F)c1ccc(-c2n[nH]c(=S)n2Cc2ccco2)cc1	none
FC(F)(F)c1cc(-c2cccs2)nc2cc(-c3cccs3)nn12	rat GALR2 agon 30
O=[N+]([O-])c1ccc(OS(=O)(=O)c2cccc3nsnc23)cc1	rat GALR2 agon 47
COc1ccccc1N1CC(C)(C)C(=O)NC1=S	none
CC(C)S(=O)(=O)C/C(N)=N\O	none
Cc1cc(NS(=O)(=O)c2ccc(C(F)(F)F)cc2Cl)no1	none
COc1ccc(/C=N/NC(=S)Nc2ccc(F)cc2)cc1	none
COC(=O)c1cc(NC(=O)/C=C/c2ccc(OC)c(OC)c2Cl)ccc1N1CCOCC1	S1P1 agonist 84.6
CS(=O)(=NS(=O)(=O)c1cccc2nsnc12)c1ccc(Cl)cc1 (configuration not stated)	none
C/C(=N\Nc1nc2c(c(=O)n(C)c(=O)n2C)n1Cc1ccccc1)c1ccc(Cl)cc1	none
O=C(O)CSCC(=O)Nc1cccc2c1CCCC2	rat GALR2 agon 24.4
Cc1cn(CCC(=O)NCc2ccc3c(c2)OCO3)c2ccccc12	NOTCH agonist 3.5
COc1ccc(-n2c(-c3cccs3)n[nH]c2=S)cc1	Luminol counter 98.0
CNC(=S)NNC(=O)c1c(C)nc2cc(C)ccn12	Nox1 inh 96.6
O=c1c(C(F)(F)F)cccn1CCc1nc(-c2ccc(Cl)cc2)cs1	none
COCCCNC(=S)N/N=C/c1cccn1-c1ccc(C(F)(F)F)cc1	none
Cc1cccc(Cl)c1NNC(=O)Nc1c([N+](=O)[O-])c(C)nn1C	none
N#CCCNc1ccc(N=Nc2ccc(Cl)cc2)cc1	S1P1 agonist 104
Cc1ccc(NCN2C(=O)c3ccc([N+](=O)[O-])cc3C2=O)cc1	Nox1 inh 76.8
c1ccc2c(c1)Nc1nc3ccccc3nc1N2	Nox1 inh 85
O=C1C=CC(=O)N1c1cc(C(F)(F)F)ccc1Cl	none
CCC(=O)Nc1ccc2c(c1)N(CC)C(C)(C)CC2C (configuration not stated)	Nox1 inh 93
CC(=O)c1ccccc1NC(=O)/C=C\C(=O)O	none
CCN(CC)c1ccc(N=C2C=CC(=O)c3ccccc32)c(C)c1	Nox1 inh 99
S=C(c1ccccc1)N1CCOCC1	none
O=S(=O)(Nc1cc(C(F)(F)F)ccc1F)c1cc(C(F)(F)F)ccc1Cl	S1P1 agonist 85.5
COc1cc(/C=N/NC(=S)Nc2cc(OC)c(Cl)cc2OC)ccc1O	none
Cc1ccc(S(=O)(=O)NC(=O)Oc2ccc(-c3csnn3)cc2)cc1	Luminol counter 102.7
O=C1NC(=S)NC(=O)C1=Cc1c(F)cccc1Cl	none
O=C(O)CCC(=O)Nc1ccccc1Oc1ccc(Cl)cc1Cl	none
O=S(=O)(/N=C/c1ccccc1O)c1ccc(N=Cc2ccccc2O)cc1	none
O=C(NNC(=NS(=O)(=O)c1ccccc1)NNC(=O)c1ccc(F)cc1)c1ccc(F)cc1	none
O=C(NCC(O)COCc1ccccc1)c1ccccc1 (configuration not stated)	rat GALR2 agon 29 (no result: NOTCH agonist)
Cc1nnsc1-c1nnc(C2CCCCC2)o1	NOTCH agonist 3.8
Cc1nnsc1C(=O)NNc1cc(Cl)ccc1Cl	Nox1 inh 76
O=C1/C(=C/c2cccs2)CC/C1=C\c1cccs1	S1P1 agonist 81
CN(C)c1ccc(NC(=O)Nc2cccs2)cc1	Nox1 inh 92
Cn1ncc(C(=O)NC(=O)Nc2ccc(F)cc2)c1[N+](=O)[O-]	Nox1 inh 78
O=C1CNC(=S)N1Cc1ccccn1	none
O=C(Nc1ccc(-c2nc3ccccc3s2)cc1)Nc1cc(F)cc2c1OCOC2	rat GALR2 agon 33
O=C(c1cccs1)N1CCc2ccccc2C1	rat GALR2 agon 34
N/C(=N\OC(=O)c1csc([N+](=O)[O-])c1)c1cccc(C(F)(F)F)c1	none
CSc1ccc(/C=C/c2onc(C)c2[N+](=O)[O-])s1	PME-1 Maybr inh 64
CCOc1c(NCc2ccccc2)c(=O)c1=O	none
O=C1c2ccccc2C(=O)c2c(O)ccc(O)c21	PME-1 Maybr inh 40
CCC(CO)Nc1nc2c([nH]1)c(=O)n(C)c(=O)n2C (configuration not stated)	Nox1 inh 94
O=C(Nc1ccc2ccccc2n1)Nc1cccs1	none
Cc1cc(C(=O)NNc2cc(Cl)ccc2Cl)no1	Nox1 inh 81
COc1cc(C(=O)Oc2c(Cl)cc(Cl)cc2/C=N/NC(N)=S)cc(OC)c1OC	PME-1 Maybr inh 33.7
CCN(CC)c1ccc(NS(=O)(=O)c2ccc(F)cc2)cc1	Nox1 inh 101.9
O=C(NC(=O)N1CCSCC1)c1ccc(Oc2ccc(C(F)(F)F)cc2[N+](=O)[O-])cc1	none
Cc1nc(C(=O)NCC(=O)c2cccc(Cl)c2)c(C(F)(F)F)o1	S1P1 agonist 92
Cc1cc(NC(=O)C(Cl)Cl)n(-c2ccccc2)n1	none
O=[N+]([O-])c1ccc(S(=O)(=O)c2cc(Cl)ccc2Cl)[n+]([O-])c1	NOTCH agonist 3.6
CN1C(=O)C2c3oc(-c4ccc(Cl)cc4)nc3C(=O)N(c3ccccc3)C2N(C)C1=O (configuration not stated)	none
O=C(Nc1cccc2[nH]ccc12)C1CCCCC1	NOTCH agonist 2.3
Oc1c(Cl)cc(Cl)cc1/C=N/NC(=S)NC1CC2CCC1C2 (configuration not stated)	rat GALR2 agon 51 (no result: NOTCH agonist)
c1cncc(-c2csc(-c3cccnc3)n2)c1	PME-1 Maybr inh 34
O=C1CNC(=S)N1Cc1cccs1	S1P1 agonist 97.7
c1ccc(-c2nsc(-n3ccc(-c4cccs4)n3)n2)cc1	rat GALR2 agon 20
CC(C)(C)c1cc(C(=O)NNC(=S)Nc2ccccc2)n(Cc2ccc(Cl)cc2Cl)n1	S1P1 agonist 101
O=C(CSc1ccccn1)Nc1ccccc1Sc1nccc(C(F)(F)F)n1	S1P1 agonist 83.7
CN(C)NC(=O)Nc1csnc1-c1c(Cl)cccc1Cl	none
Cc1ccc(Cc2nn[nH]n2)cc1C	none
Cc1nnsc1C(=O)Nc1ccc(-n2nc(C(F)(F)F)cc2C(F)(F)F)cc1	S1P1 agonist 99
COC(=O)c1cc(NC(=O)c2c(Cl)cccc2Cl)ccc1N1CCOCC1	none
CCn1c(-c2cccs2)n[nH]c1=S	Luminol counter 100.3
CCOC(=O)/C(C#N)=C/Nc1nc2ccc(C)cc2s1	S1P1 agonist 87
